We go through 34 compounds from PubChem BioAssay (NCATS).

Structures are written as SMILES. Several values for one entry are separate records, joined by “and”; a condition that tells them apart may be missing. Equal values may be shown once. Inconclusive results are not listed. Where a structure was tested more than once in an assay, its records may differ in their call. Activity calls are given as the source filed them. Calls follow the shape of the dose curve; as a rule, active = well fitted inhibition curve with a large enough effect; inconclusive = small, poorly fitted or top-dose-only effect; inactive = no such curve, though single readings can be large or run the other way.
% is scaled to controls: 0 for no effect and ±100 for the full control effect; potency is read from the fitted curve at half-maximal effect.

The nature of the test: Primary qHTS for inhibitors of nuclear receptor binding SET domain protein 2 (NSD2) in an RCH-ACV wild type WT cells (2C) (AID 1645877). Also: nearly all actives have a fitted effect of over 70% in size. The conditions noted are these: RCH-ACV (leukaemia line) NSD2 WT (2C) viability, CellTiter-Glo, 72 h; series mostly up to 44.9 µM; activity change, negative = cell killing: at the top concentration. (In general: In qHTS, concentration-response curves come from the screen itself.)
For `CN[C@@H]1CN(c2ccc3c(=O)c(C(=O)O)cn(-c4nccs4)c3n2)C[C@@H]1OC`, the Potency was 0.0645 µM (active).
Turning to `CC(C)Oc1cc(Nc2nc(N[C@@H](C)c3ccc(F)cn3)ncc2Cl)[nH]n1`, the Potency is 9.34 µM (active) and 6.51 µM (active).
As to `CC(C)C[C@H](NC(=O)c1cc2ccccc2s1)C(=O)N1CCN(C(=O)[C@H](CO)NS(=O)(=O)c2ccc(Cl)cc2Cl)CC1`, the Potency was 20.9 µM (active).
On to `CN(C)CCCNC(=O)c1ccc(-c2cc(O)c3ncccc3c2)cc1`, for which the Potency was 10.3 µM (active) and 9.34 µM (active).
In the case of `CN1C(=O)C(Cc2c[nH]c3ccccc23)NC1=S` (centres undefined), the Potency entry is “inactive”.
Still for that read-out and setting: then `C[C@@]1(C(=O)Nc2ccc(F)nc2)CCCN1c1nc(Nc2cc(C3CC3)[nH]n2)c2cccn2n1`, with 2.63 µM (active); and `CO[C@@H]1C(N(C)C(=O)c2ccccc2)C[C@H]2O[C@]1(C)n1c3ccccc3c3c4c(c5c6ccccc6n2c5c31)C(=O)NC4=O` (some centres undefined), with 1.32 µM (active).
On the same count and under the same terms, the value for `N#Cc1ccc(Oc2ccc3c(c2)COB3O)cc1` was 6.61 µM (active).
For the compound `OC1CCC(Nc2ncc3nc(Nc4c(F)cc(F)cc4F)n([C@@H]4CCOC4)c3n2)CC1` (some centres undefined), the “activity change, negative = cell killing” value was -19.6% (inactive).
Take `CCN(CC)CCCCNc1nc2cc(Cl)c(Cl)cc2nc1-c1ccc(-c2cccs2)s1`: the Potency was 7.42 µM (active).
As for `CN[C@@H](C)[C@H]1[C@H](O)C[C@@]2(C)[C@@H]3CC[C@H]4C(C)(C)[C@@H](NC)CC[C@@]45C[C@@]35CC[C@]12C`, the activity change, negative = cell killing is -13.6% [at 9.23 µM] (inactive).
For the compound `COC(=O)Nc1ccc(-c2nc(N3CCOCC3)c3cnn(C4CCN(C(=O)OC)CC4)c3n2)cc1`, the Potency was 0.742 µM (active).
With `CC(C)[C@H](O)C(=O)N[C@@H](C)C(=O)N[C@@H]1C(=O)N(C)CCc2ccccc21`, the “activity change, negative = cell killing” value was 1.02% (inactive).
As for `CN(C)CCN(C)C(=O)c1ccc(NC(=O)Nc2ccc(-c3nc(N4CCOCC4)c4ccn(CC(F)(F)F)c4n3)cc2)cc1`, the Potency is 0.0186 µM (active).
In the case of `CCOc1ccccc1N=Nc1c(C)[nH]n(-c2nc(-c3ccccc3)cs2)c1=O`, the “activity change, negative = cell killing” value was -0.228% (inactive).
The same measure, in the same setting: then `C#CCN(C)CC1=Cc2ccccc2Oc2ccccc21`, with -7.04% (inactive).
Consider `CN(C)CC[C@H](CSc1ccccc1)Nc1ccc(S(=O)(=O)NC(=O)c2ccc(N3CCN(Cc4ccccc4-c4ccc(Cl)cc4)CC3)cc2)cc1[N+](=O)[O-]`, for which the Potency was 2.63 µM (active).
For `Cc1ccc(C(=O)N(CCCN)[C@@H](c2oc3cc(Cl)ccc3c(=O)c2Cc2ccccc2)C(C)C)cc1`, the Potency was 0.0263 µM (active).
For the compound `O=C1CCCC(=O)C1C(=O)c1ccc(C(F)(F)F)cc1[N+](=O)[O-]`, the “activity change, negative = cell killing” value was -1.66% (inactive).
In the case of `NCc1c[nH]c(=S)n1[C@H]1CCc2c(F)cc(F)cc2C1`, the “activity change, negative = cell killing” value is -14.7% (inactive).
Take `NC1(C(=O)N[C@@H](CCO)c2ccc(Cl)cc2)CCN(c2ncnc3[nH]ccc23)CC1`: the Potency is 2.35 µM (active).
For `CC(C)C[C@@H](N)[C@H](O)C(=O)N[C@H](C(=O)N[C@H](C(=O)N[C@@H](CC(=O)O)C(=O)O)C(C)C)C(C)C`, the outcome was inactive.
`O=C(O)Cc1cccc(OCCCN(Cc2cccc(C(F)(F)F)c2Cl)CC(c2ccccc2)c2ccccc2)c1`: the compound was called inactive.
As to `NCC1CCC(C(=O)O)CC1` (centres undefined), the “activity change, negative = cell killing” value was 5.08% [at 17.3 µM] (inactive).
In the case of `CN(C)N=Nc1nc[nH]c1C(N)=O`, the Potency is 3.72 µM (active).
As for `CCOC(=O)c1c(CSc2ccccc2)n(C)c2cc(Br)c(O)c(CN(C)C)c12`, the Potency is 20.9 µM (active).
Same read-out and setting: then `Nc1nc(Cl)nc2c1ncn2[C@@H]1O[C@H](CO)[C@@H](O)[C@H]1F`, with 0.0206 µM (active).
For `N#Cc1c(N(CC(=O)O)CC(=O)O)sc(C(=O)O)c1CC(=O)O`, the “activity change, negative = cell killing” value is 1.68% (inactive).
In the case of `COc1ccc2c(c1)c(C1=C(c3c[nH]c4ccccc34)C(=O)NC1=O)cn2CCCN(C)C`, the Potency is 6.61 µM (active).
On to `COc1ccc(CCN(C)CCCOc2ccc(S(=O)(=O)c3[nH]c4ccccc4c3C(C)C)cc2)cc1OC`, for which the Potency was 16.6 µM (active).
The same measure, in the same setting: then `CCOC(=O)[C@@H](N)CCC(=O)N[C@@H](CSCc1ccccc1)C(=O)N[C@@H](C(=O)OCC)c1ccccc1`, with 16.6 µM (active); and `O=[N+]([O-])c1ccc(Nc2ccccc2-c2ccccc2)c2nonc12`, with 20.9 µM (active).
For the compound `CCC[C@H](N[C@@H](C)C(=O)N1[C@@H]2CCCC[C@H]2C[C@H]1C(=O)O)C(=O)OCC`, the result was inactive.
On to `Cc1ccc(S(=O)(=O)Nc2nc3ccccc3nc2Nc2ccc3nsnc3c2)cc1`, for which the Potency was 14.6 µM (active) and inactive.
